Values joined by “and” are separate entries in the source; they are usually repeats but may differ in a detail not shown here. Equal values may be shown once. Some structures have more than one record in an assay (separate samples or runs), and their calls can disagree. Active and inactive are the calls of the source. Rule for the calls: active = hit-call score of the fitted dose curve at least 0.9, where 1 is the maximum; inactive = score below 0.9.
Columns and labels:
[1] = molecular target: Paired box protein Pax-6 (Homo sapiens) (UniProt P26367); assay: ATG_Pax6_CIS: Attagene CIS-FACTORIAL HepG2 Assay for human Paired Box 6 (PAX6) (AID 2282956); conditions: HepG2 CIS-FACTORIAL PAX6 reporter transcription, RNA readout; actives raise or lower the signal
Chain of Paired box protein Pax-6 (Homo sapiens) (P26367 whole entry, looked up): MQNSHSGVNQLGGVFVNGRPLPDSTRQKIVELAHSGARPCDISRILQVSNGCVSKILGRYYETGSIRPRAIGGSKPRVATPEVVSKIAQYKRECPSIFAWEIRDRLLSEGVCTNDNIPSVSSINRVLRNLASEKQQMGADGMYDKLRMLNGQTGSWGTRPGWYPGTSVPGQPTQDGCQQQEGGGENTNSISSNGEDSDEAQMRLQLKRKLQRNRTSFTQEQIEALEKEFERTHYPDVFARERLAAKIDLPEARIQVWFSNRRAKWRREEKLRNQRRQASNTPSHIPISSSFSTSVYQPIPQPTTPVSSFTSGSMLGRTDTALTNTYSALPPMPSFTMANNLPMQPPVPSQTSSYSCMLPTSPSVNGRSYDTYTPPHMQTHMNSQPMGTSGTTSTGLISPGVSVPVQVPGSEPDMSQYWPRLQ
How it was run: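 Read-out is reporter transcript level, measured by RT-PCR with fluorescent primer extension and capillary electrophoresis after 24 h dosing of transfected HepG2 cells. Activity in either direction fitted relative to DMSO control.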

[2] = ATG_PXRE_CIS: Attagene CIS-FACTORIAL HepG2 Assay for human Pregnane X Receptor Element (PXRE) (AID 2282957); conditions: HepG2 Attagene CIS-FACTORIAL PXRE reporter, mRNA; actives raise or lower the signal
How it was run: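 Reporter transcripts under endogenous PXR-responsive cis-regulation quantified from total RNA of transfected HepG2 cells 24 h post-dosing, via RT-PCR with fluorescent primer extension and capillary electrophoresis. Gain or loss of signal fitted against DMSO baseline.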

[3] = ATG_PPRE_CIS: Attagene CIS-FACTORIAL HepG2 Assay for human Peroxisome Proliferator-activated Response Element (PPRE) (AID 2282958); conditions: HepG2 PPRE cis-element reporter, Attagene transcription factor profiling; actives raise or lower the signal
How it was run: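 Measured endpoint: PPRE-controlled reporter mRNA, detected by RT-PCR and capillary electrophoresis fluorescence, from transiently transfected HepG2 cells 24 h after dosing. Curves fitted in both directions using DMSO baseline.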

[4] = ATG_RORE_CIS: Attagene CIS-FACTORIAL HepG2 Assay for human RAR-related Orphan Receptor Element (RORE) (AID 2282959); conditions: HepG2 Attagene cis-factorial RORE reporter, mRNA; actives raise or lower the signal
How it was run: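 Transiently transfected HepG2 reporter cells were treated 24 h. Reporter transcripts were detected by RT-PCR and capillary electrophoresis, with bidirectional fitting against DMSO.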

[5] = ATG_Sox_CIS: Attagene CIS-FACTORIAL HepG2 Assay for human SRY-box transcription factor (SOX) (AID 2282960); conditions: HepG2 Attagene cis-factorial SOX reporter, mRNA; actives raise or lower the signal
How it was run: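 Gain- or loss-of-signal endpoint, fitted bidirectionally with DMSO as negative control. Based on reporter mRNA from transfected HepG2 cells harvested 24 h post-treatment and quantified via RT-PCR and capillary electrophoresis.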

[6] = molecular target: Transcription factor Sp1 (Homo sapiens) (UniProt P08047); assay: ATG_Sp1_CIS: Attagene CIS-FACTORIAL HepG2 Assay for human Specificity Protein 1 (Sp1) (AID 2282961); conditions: HepG2 Sp1 cis-reporter transcription, actives raise or lower the signal
Chain of Transcription factor Sp1 (Homo sapiens) (P08047 whole entry, looked up, the tested form may be a part): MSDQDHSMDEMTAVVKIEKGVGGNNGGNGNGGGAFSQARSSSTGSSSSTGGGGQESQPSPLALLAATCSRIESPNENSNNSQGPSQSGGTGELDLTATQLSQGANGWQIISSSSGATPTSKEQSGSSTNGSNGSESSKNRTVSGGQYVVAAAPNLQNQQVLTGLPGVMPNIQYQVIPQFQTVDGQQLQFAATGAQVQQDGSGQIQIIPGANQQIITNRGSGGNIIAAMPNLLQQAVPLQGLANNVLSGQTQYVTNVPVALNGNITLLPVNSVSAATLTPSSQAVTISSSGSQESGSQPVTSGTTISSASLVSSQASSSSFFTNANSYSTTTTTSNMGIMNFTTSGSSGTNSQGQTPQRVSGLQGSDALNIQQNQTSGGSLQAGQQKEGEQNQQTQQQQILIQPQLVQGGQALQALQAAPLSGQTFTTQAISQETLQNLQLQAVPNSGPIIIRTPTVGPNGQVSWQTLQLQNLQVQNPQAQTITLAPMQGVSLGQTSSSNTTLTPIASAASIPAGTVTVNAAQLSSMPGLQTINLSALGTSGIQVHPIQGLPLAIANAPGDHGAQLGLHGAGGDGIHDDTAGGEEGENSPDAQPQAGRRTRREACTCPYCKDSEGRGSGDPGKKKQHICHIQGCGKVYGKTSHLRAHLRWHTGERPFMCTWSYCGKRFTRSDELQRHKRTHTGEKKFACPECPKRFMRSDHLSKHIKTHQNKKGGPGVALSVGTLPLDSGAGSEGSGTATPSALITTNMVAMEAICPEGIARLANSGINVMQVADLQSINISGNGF
How it was run: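 Endpoint reflects endogenous Sp1 transcriptional activity, not an exogenous fusion protein: HepG2 cells with transfected cis-regulated reporters, 24 h dosing, RT-PCR/capillary electrophoresis mRNA read-out, DMSO-normalised bidirectional fit.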

[7] = ATG_SREBP_CIS: Attagene CIS-FACTORIAL HepG2 Assay for human Sterol Regulatory Element Binding (SREBP) (AID 2282962); conditions: HepG2 Attagene cis-factorial SREBP reporter, mRNA; actives raise or lower the signal
How it was run: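 Endogenous SREBP activity read as cis-element-driven reporter transcript in transiently transfected HepG2, 24 h post-dosing; quantified via RT-PCR plus capillary electrophoresis of fluorescent fragments. Gain or loss of signal fitted relative to DMSO baseline.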

[8] = molecular target: Signal transducer and activator of transcription 3 (Homo sapiens) (UniProt P40763); assay: ATG_STAT3_CIS: Attagene CIS-FACTORIAL HepG2 Assay for human Signal Transducer and Activator of Transcription 3 (STAT3) (AID 2282963); conditions: HepG2, Attagene cis-factorial STAT3 reporter transcription; actives raise or lower the signal
Chain of Signal transducer and activator of transcription 3 (Homo sapiens) (P40763 whole entry, looked up): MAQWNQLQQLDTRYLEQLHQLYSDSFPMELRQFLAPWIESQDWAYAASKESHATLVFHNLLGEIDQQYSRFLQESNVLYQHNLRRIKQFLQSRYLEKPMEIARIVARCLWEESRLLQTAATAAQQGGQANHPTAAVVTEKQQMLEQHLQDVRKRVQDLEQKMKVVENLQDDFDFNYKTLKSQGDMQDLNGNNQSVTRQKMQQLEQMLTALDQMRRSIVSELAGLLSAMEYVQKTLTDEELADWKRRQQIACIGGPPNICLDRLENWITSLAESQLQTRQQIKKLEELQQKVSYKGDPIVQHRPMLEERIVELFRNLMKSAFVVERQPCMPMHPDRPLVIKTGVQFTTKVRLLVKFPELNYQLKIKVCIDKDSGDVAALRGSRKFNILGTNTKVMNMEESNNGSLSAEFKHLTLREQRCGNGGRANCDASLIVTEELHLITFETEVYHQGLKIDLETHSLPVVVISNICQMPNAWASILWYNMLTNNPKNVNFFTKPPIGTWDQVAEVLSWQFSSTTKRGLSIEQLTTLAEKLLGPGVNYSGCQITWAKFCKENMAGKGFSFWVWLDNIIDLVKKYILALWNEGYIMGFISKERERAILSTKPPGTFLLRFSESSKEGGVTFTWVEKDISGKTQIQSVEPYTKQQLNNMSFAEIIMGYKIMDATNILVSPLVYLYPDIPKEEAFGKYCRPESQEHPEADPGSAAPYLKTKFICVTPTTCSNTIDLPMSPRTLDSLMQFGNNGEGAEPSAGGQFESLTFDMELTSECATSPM
How it was run: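 Readout is reporter transcript quantified by RT-PCR and capillary electrophoresis, with 6-FAM primer extension and HpaI digestion. Total RNA is taken 24 h after dosing transiently transfected HepG2 carrying cis-regulated reporter units. Bidirectional fit against DMSO.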

[9] = ATG_TA_CIS: Attagene CIS-FACTORIAL HepG2 Assay for human TA Basal Promoter (AID 2282964); conditions: HepG2 Attagene CIS-factorial TA basal promoter reporter; actives raise or lower the signal
How it was run: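 Multiplexed mRNA reporter assay, HepG2, 24 h. Reporter cDNA amplified, 6-FAM primer-extended, HpaI-cut, CE-sized; DMSO = negative control and baseline.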

[10] = ATG_TCF_b_cat_CIS: Attagene CIS-FACTORIAL HepG2 Assay for human T-Cell-Factor with beta-catenin (TCF/b-cat) (AID 2282965); conditions: HepG2 TCF/beta-catenin cis-reporter transcription, actives raise or lower the signal
How it was run: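 Endogenous TCF/LEF activity read as reporter transcript level via RT-PCR and capillary electrophoresis fluorescence in transfected HepG2, 24 h exposure; gain or loss of signal fitted against DMSO controls.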

Measured: AC50

CCOCCOC(C)=O
inactive: all assays above

CC(C)(O)C(=O)Nc1ccc([N+](=O)[O-])c(C(F)(F)F)c1
inactive: [1] | [4] | [5] | [6] | [8] | [9] | [10]
active: [1] 48.9 µM | [2] 20.9 µM [middle of 4 runs]

Clc1ccc(C(c2ccccc2Cl)C(Cl)(Cl)Cl)cc1 (stereo unspecified)
active: [1] 70.5 µM | [2] 3.54 µM [middle of 4 runs] | [6] 70.5 µM | [9] 45.3 µM
inactive: [1] | [3] | [4] | [5] | [6] | [8] | [9] | [10]

CCSC(=O)N(CC)C1CCCCC1
active: [2] 12.3 µM
not listed: [7] | [8]
inactive: all other assays above

CC(c1ccc(O)cc1)(c1ccc(O)cc1)c1ccc(O)cc1
inactive: [3] | [5] | [8]
active: [1] 11.1 µM | [2] 0.575 µM | [4] 11.1 µM | [6] 19.6 µM | [9] 17.3 µM | [10] 11.9 µM

Nc1ccc(-c2ccc(N)cc2)cc1
not listed: [3] | [7] | [8]
inactive: all other assays above

ClC1=C(Cl)[C@]2(Cl)[C@@H]3[C@@H]4C[C@@H]([C@H]5O[C@@H]45)[C@@H]3[C@@]1(Cl)C2(Cl)Cl
active: [2] 2.36 µM | [4] 81.4 µM | [10] 56.2 µM
not listed: [7] | [8]
inactive: all other assays above

COS(=O)(=O)OC
not listed: [7] | [8]
inactive: all other assays above

O=C(N[C@H]1CN2CCC1CC2)c1cc2ccoc2cn1
not listed: [7] | [8]
inactive: all other assays above

C=CC(=O)NCNC(=O)C=C
not listed: [4] | [7]
inactive: all other assays above

CCCN(CCC)N=O
not listed: [8]
inactive: all other assays above

CCOP(=S)(OCC)SCSC(C)(C)C
active: [2] 7.42 µM and 2.05 µM
not listed: [4] | [7] | [8]
inactive: all other assays above

Cc1cccc([N+](=O)[O-])c1
not listed: [4] | [8]
inactive: all other assays above

Oc1c(Cl)c(Cl)c(Cl)c(Cl)c1Cl
inactive: [5] | [7] | [9] | [10]
active: [1] 50 µM and 14 µM and 34 µM | [2] 13.6 µM and 12.2 µM and 5.75 µM | [4] 24.1 µM and 5.68 µM and 4.77 µM | [5] 23.5 µM and 31.3 µM | [6] 20.7 µM and 27.9 µM and 166 µM | [7] 50 µM and 83.2 µM | [9] 17.1 µM | [10] 11.8 µM

C=CC(N)=O
active: [2] 34 µM
not listed: [3] | [7]
inactive: all other assays above

CCOC(=O)C(O)(c1ccc(Cl)cc1)c1ccc(Cl)cc1
active: [2] 3.33 µM
not listed: [7] | [8]
inactive: all other assays above

Cc1cc2c3c(c1)C(c1ccccc1)=N[C@@H](NC(=O)c1ccncc1)C(=O)N3CC2
inactive: [3] | [5] | [8]
active: [1] 100 µM | [2] 0.909 µM | [4] 6.95 µM | [6] 181 µM | [9] 100 µM | [10] 35.8 µM

O=C(O)C(F)(F)C(F)(F)C(F)(F)C(F)(F)C(F)(F)F
not listed: [7] | [8]
inactive: all other assays above
